Laboratory results as given in ChEMBL document CHEMBL4513216, “Probing the Open Global Health Chemical Diversity Library for Multistage-Active Starting Points for Next-Generation Antimalarials” (ACS Infect Dis, 2020).
Out of some 65,000 compounds screened, about 2,100 (3.2%) showed an effect of 50% or more. The median lay at about -52%. The full list was thinned out, with strong results kept by preference.

Test system: Plasmodium falciparum
Experiment: Screen against P. falciparum Asexual Blood Stage (ABS), at 5uM
Type: functional, Dd2
Details: tested at 5 uM

In order of rising INHIBITION:
1. NC(=O)CN1CCC(NC(=O)COc2ccc(Cl)c(Cl)c2)CC1  -138%
2. c1nc(N2CCCC2)cnc1C1CCNCC1  -135%
3. NC(=O)C(c1ccc(F)cc1)N1CCN(CCO)CC1 (configuration not stated)  -133%
4. Cc1ccccc1SC1CCN(C(=O)CCCS(N)(=O)=O)CC1  -124%
5. O=C(COCC1CC1)NCC(c1ccccc1)N1CCc2sccc2C1 (configuration not stated)  -122%
6. CCc1nc(C)c(CC(=O)N2CCC3(CC2)OCCCC3O)c(=O)[nH]1 (configuration not stated)  -109%
7. CCOCC(O)CN1CCN(C(=O)C2CCCCC2)CC1 (configuration not stated)  -108%
8. NC(=O)c1cccnc1N1CCN(c2ncnc3c2CCNC3)CC1  -103%
9. O=C1CCCCN1Cc1cccc(OC(F)F)c1  -103%
10. CCCn1nnc2c(sc3nc(N4CCOCC4)c4c(c32)CCC4)c1=O  -102%
11. c1nc2c(c(N3CCOCC3)n1)CCNCC2  -98%
12. c1cncc(-c2noc(CNCC3CCCN3c3cccnn3)n2)c1 (configuration not stated)  -92.3%
13. Cc1cccnc1CC(C)Nc1nc(N)nc2c1CCNC2 (configuration not stated)  -92%
14. CN(C)S(=O)(=O)N1CC[C@]2(O)CCN(Cc3cc(F)cc(F)c3)C[C@@H]2C1  -81.9%
15. CSc1ccc(C(CNC(C)=O)N2CCc3sccc3C2)cc1 (configuration not stated)  -77.1%
16. COc1ccccc1Cc1nnc(SCCS(C)(=O)=O)o1  -75.9%
17. Cc1ccc(-c2noc(CN3CCC(N4CCNC4=O)CC3)n2)cc1  -63.1%
18. CN(C)S(=O)(=O)N1CC[C@]2(O)CCN(CCCc3cccnc3)C[C@@H]2C1  -62.2%
19. CCOCCCC(=O)NCC(c1ccccc1)N1CCc2sccc2C1 (configuration not stated)  -59.8%
20. CN(C)S(=O)(=O)N1CC[C@]2(O)CCN(Cc3cccc(C#N)c3)C[C@@H]2C1  -58.1%
21. CC(C)c1nnc2ccc(N3CCCC(C(=O)Nc4nccs4)C3)nn12 (configuration not stated)  -58%
22. O=C1CCCC2=Nc3nonc3NC(c3cc(Cl)ccc3F)C12 (configuration not stated)  -54%
23. COCC1(C(=O)N[C@H]2CN(c3ccnc(C)c3)C[C@@H]2C2CC2)CCC1  -51.7%
24. Cc1noc(C)c1CN1C(=O)[C@@H]2CC[C@H]1CN(Cc1cccnc1N)C2  -49.1%
25. CCc1cnc(CN(C)C(=O)Nc2cnn(CC3CCCO3)c2)s1 (configuration not stated)  -48.8%
26. Cn1cc(CNC2CCc3c(ccc(=O)n3Cc3cccnc3)C2)cn1 (configuration not stated)  -48.3%
27. CCS(=O)(=O)N1Cc2ncn(C)c2C(COCC2CCOCC2)C1 (configuration not stated)  -46.6%
28. Cc1ccc(CN2C[C@@H]3COC[C@]3(COc3ccc(C#N)cn3)C2)o1  -45.3%
29. c1ccc2c(NC3CCc4ncnn4C3)ncnc2c1 (configuration not stated)  -38%
30. Cc1nc(CNCC2CCCN2c2cccnn2)cs1 (configuration not stated)  -34.2%
31. c1cnnc(N2CCCC2CNCc2nc3ccccc3o2)c1 (configuration not stated)  -31.6%
32. c1ccc2c(c1)CCN(c1ncnc3sc4c(c13)CCNC4)C2  -28.5%
33. c1ccc2c(c1)CN(c1ncnc3sc4c(c13)CCNC4)CCO2  -26.7%
34. Cc1ncccc1Oc1nccnc1C1CCCN(C(C)C)C1 (configuration not stated)  -26.3%
35. CC(C)N1CCCC(Cc2cncc(Br)c2)CC1 (configuration not stated)  -20.1%
36. O=C(NCCN1CCC(c2cccs2)CC1)c1ccc(F)cc1Cl  -19.5%
37. Cc1nc(CN(C)CC2CCCN2c2cccnn2)oc1C (configuration not stated)  -18.6%
38. CCc1cc(C(F)(F)F)n2nc(C3CCCN3C(=O)COC)cc2n1 (configuration not stated)  -17.9%
39. Cc1nnc2ccc(N3CCC(C(=O)Nc4nccs4)CC3)nn12  -16.3%
40. COCCOc1ccccc1C(=O)N1CCCC(c2cc(C)[nH]n2)C1 (configuration not stated)  -15.2%
41. O=C(NCCO)NCC(c1ccccc1)N1CCc2sccc2C1 (configuration not stated)  -6.62%
42. Cc1cccc(CNCC2(O)CCCN(CC3CCCCC3)C2=O)n1 (configuration not stated)  -3.18%
43. Cn1cccc1CN1CCc2ncnc(-c3cccnc3)c2CC1  0.898%
44. Cc1cc(C)n(CC(C)Nc2nc(C)nc3c2CCNC3)n1 (configuration not stated)  2.63%
45. CC(=O)NCCN1CCC(c2cccs2)CC1  6.31%
46. CSc1ccc(C(CN)N2CCc3sccc3C2)cc1 (configuration not stated)  9.08%
47. CCC[C@H]1CN(Cc2cc(C#N)n(C)c2C)C[C@@H]1N(C)C  20.2%
48. CSc1ccc(C(CNC(=O)C2CC2)N2CCc3sccc3C2)cc1 (configuration not stated)  20.6%
49. CN(C)S(=O)(=O)N1CC[C@]2(O)CCN(Cc3cccc(F)c3)C[C@@H]2C1  20.7%
50. c1cc(C2CCN(c3ncnc4c3CCNCC4)CC2)ccn1  27.2%
51. CCSc1ccccc1C(=O)NCCN1CCC(c2cccs2)CC1  30.9%
52. CN(C)c1nc2c(c(N3CCc4ccccc4C3)n1)CCNC2  31.4%
53. CC(C)(C)CN1CCCC12CCN(S(=O)(=O)c1ccccc1)C2 (configuration not stated)  32.5%
54. O=C(NCCN1CCC(c2cccs2)CC1)c1ccccc1C(F)(F)F  34.2%
55. c1cnnc(N2CCCC2CNCc2nc(-c3ccoc3)no2)c1 (configuration not stated)  35.2%
56. c1cnnc(N2CCCC2CNCc2cscn2)c1 (configuration not stated)  35.8%
57. CCCc1nc(CNCC2CCCN2c2cccnn2)cs1 (configuration not stated)  37.5%
58. c1cnnc(N2CCCC2CNCCc2cccs2)c1 (configuration not stated)  40%
59. c1cnnc(N2CCCC2CNCc2csc(-c3ccco3)n2)c1 (configuration not stated)  41.4%
60. Cc1ccc(CNCC2CCCN2c2cccnn2)s1 (configuration not stated)  46.6%
61. c1cnnc(N2CCCC2CNCc2nc(-c3ccco3)no2)c1 (configuration not stated)  50.5%
62. CN(C)S(=O)(=O)N1CC[C@]2(O)CCN(CCc3cccc(F)c3)C[C@@H]2C1  53.4%
63. Cc1ccc(CN2CC[C@@]3(O)CCN(S(=O)(=O)N(C)C)C[C@H]3C2)cc1C  53.6%
64. c1cnnc(N2CCCC2CNCc2cccs2)c1 (configuration not stated)  55.7%
65. NCC(c1ccccc1)N1CCc2sccc2C1 (configuration not stated)  57.9%
66. CCc1nc(CNCC2CCCN2c2cccnn2)cs1 (configuration not stated)  58.7%
67. c1ccc(C2CCCN(c3ncnc4c3CCNC4)CC2)cc1 (configuration not stated)  61.2%
68. c1ccc2c(c1)CCN(c1nc(-c3ccncc3)nc3c1CCNC3)C2  61.6%
69. O=C(Cc1ccccc1Cl)NCCN1CCC(c2cccs2)CC1  63.6%
70. O=C(NCCN1CCC(c2cccs2)CC1)Nc1cccs1  64.2%
71. c1ccc2c(c1)CN(c1ncnc3c1CCNC3)CCO2  65.9%
72. NCC(c1ccc(Cl)cc1)N1CCc2sccc2C1 (configuration not stated)  66.5%
73. CC(C)c1nnc2ccc(N3CCC(C(=O)Nc4nccs4)CC3)nn12  66.9%
74. Cc1cccc(C)c1OCC(C)Nc1nc(N)nc2c1CCNC2 (configuration not stated)  67%
75. CC(C)CCc1nc(CNCC2CCCN2c2cccnn2)cs1 (configuration not stated)  67.4%
76. CN(Cc1nc2ccccc2o1)CC1CCCN1c1cccnn1 (configuration not stated)  69.3%
77. CC(C)c1ccc(C(CN)N2CCc3sccc3C2)cc1 (configuration not stated)  69.8%
